Consider 46 compounds from PubChem BioAssay AID1986 (Sanford-Burnham Center for Chemical Genomics, 2009).

The experiment in a line: inhibitors of HIV fusion peptide binding, primary screen, biochemical, uHTS, fluorescence dequenching (AID 1986). The conditions noted are these: cell-free peptide binding, 30 min, stronger effect = higher value.
The mark [1] stands for this setting: measured here: repeat confirmation average inhibition, at 18.6 µM.

Among all 290,000 compounds or so, about 890 (0.31%) were called active. Cut-off read from the data, not from the text of the source: active = inhibition mostly above about 52% (no sharp cut-off); inactive = mostly below about 76%. Only a selection was taken, and actives are over-represented in it overall.

As for `Nc1c(C(=O)NCC2CCCO2)sc2nc3c(c(-c4ccco4)c12)CC/C3=C\c1ccco1` (stereo not given), the inhibition (at 20 µM) is 64.6% (active).
`CN(C)c1ccc(/C=C2\N=C(C(C)(C)C)OC2=O)cc1`: where the note is “at 20 µM”, the inhibition is 28.5% (inactive).
Still for that read-out and setting: in the case of `CCCCCc1ccc(-c2cn(Cc3ccc(C(=O)c4ccccc4)cc3)nn2)cc1` it was 1% (inactive); in that of `O=C(O)Cn1c2ccccc2c2ccccc21`, -1% (inactive).
Same read-out and setting: in the case of `Cc1ccc(/C(N)=N/OC(=O)c2cccc(Cn3cc(C(F)(F)F)ccc3=O)c2)cc1` it was -0.3% (inactive); in that of `CCOc1ccc(C(C)NC(=O)c2cccnc2OCC)cc1OCC` (stereo not given), -0.2% (inactive); in that of `NS(=O)(=O)c1ccc(N=Nc2ccc(O)c3ncccc23)cc1`, -1.1% (inactive).
In the case of `CCOc1cc(/C=C2/C(=N)N3C(=NC2=O)SN=C3S(C)(=O)=O)ccc1OC(=O)c1ccco1`, the inhibition (at 20 µM) is 44.6% (inactive).
In the case of `CCO/C(C)=C1/SC(=S)NC1=O`, where the note is “at 20 µM”, the inhibition was -1% (inactive).
Still for that read-out and setting: in the case of `COc1cc(OC)c(-c2c3cc(O)c(=O)cc-3oc3cc(O)c(O)cc23)cc1OC` it was 82.9% (active).
As to `O=C(CCN1C(=O)/C(=C/c2ccco2)SC1=S)Nc1ccc(O)cc1C(=O)O`, the inhibition is, setting by setting: (at 20 µM) 52.5% (inactive); under setting [1], 30.6%.
Take `COc1c(Br)cc(/C=N/n2c(-c3ccccc3)n[nH]c2=S)c(O)c1Br`: the inhibition (at 20 µM) was 44.2% (inactive).
Still for that read-out and setting: in the case of `CCN(CC)CCN(Cc1cc2cc3c(cc2[nH]c1=O)OCCO3)C(=S)NC` it was 2.5% (inactive); in that of `CCOC(=O)C(C)N1C(=O)S/C(=C\c2ccc(-c3ccccc3C(=O)O)o2)C1=O` (stereo not given), 22.7% (inactive); in that of `Cc1cccc(C)c1Nc1nnc(SCC(=O)c2ccc3c(c2)NC(=O)CO3)s1`, 0.2% (inactive).
For `COc1cccc(N=C2NC(=O)/C(=C/c3cc([N+](=O)[O-])ccc3O)S2)c1`, the inhibition runs as follows: (at 20 µM) 64.2% (inactive); under setting [1], 33%.
Regarding `CC(C)N1C(=O)S/C(=C\c2ccc(-c3ccc(Cl)c(C(=O)O)c3)o2)C1=O`, the inhibition (at 20 µM) was 24.7% (inactive).
For the compound `Cc1ccc(N=C2NC(=O)/C(=C/C=C/c3ccco3)S2)cc1`, the inhibition reads like this: (at 20 µM) 52.6% (inactive); under setting [1], 1.5%.
Take `Cc1nc(NC(=O)CSc2cc(C)c3ccccc3n2)c(Cl)cc1Cl`: the inhibition (at 20 µM) was -0.4% (inactive).
The same measure, in the same setting: next, `O=Cc1c(Sc2ccccc2)nc2ccccn2c1=O`: 2.6% (inactive); `Cc1ccc(NC(=O)CSc2nncn2-c2ccccn2)cc1Cl`: 1.2% (inactive); `CC1=NN(c2nc(-c3ccccc3)cs2)C(=O)C1`: 47.5% (inactive).
In the case of `COc1ccccc1C(=O)C1CCCN(C(=O)c2cnn(C(C)C)c2)C1` (stereo not given), the inhibition (at 20 µM) is -0.2% (inactive).
Same read-out and setting: in the case of `CCOc1ccc(NC(=O)C2CSC(c3ccncc3)=N2)cc1` (stereo not given) it was 1.2% (inactive); in that of `CCCc1ccc(Oc2coc3cc(OCC(=O)Nc4ccccc4C)ccc3c2=O)cc1`, -2.2% (inactive).
Still for that read-out and setting: in the case of `O=C(O)c1ccc(Cl)cc1Nc1nc2cc(Cl)ccc2o1` it was 67.6% (active).
Still for that read-out and setting: in the case of `O=C(CN1C(=O)/C(=C\c2cccs2)SC1=S)Nc1cccc(C(=O)O)c1` it was 32.4% (inactive); in that of `COc1ccccc1-c1ccc(/C=C2/C=C(C)OC2=O)o1`, 48.6% (inactive).
`CCOc1ccc(-n2c(C)cc(/C=C3/C(=N)N4C(=NC3=O)SN=C4S(C)(=O)=O)c2C)cc1`: the inhibition (at 20 µM) was 66.6% (active).
Same read-out and setting: in the case of `CCN(CC)c1ccc(C=O)c(OC)c1` it was -0.9% (inactive); in that of `Cc1c(C(=O)N(C)Cc2ccccc2)oc2c(Cl)cccc12`, -0.6% (inactive); in that of `CCOc1ccc(/C=C(\C)C(=O)c2c(C)cc(C)[nH]c2=O)cc1`, -0.3% (inactive).
Take `COc1ccccc1-n1c(C)cc(/C=C2/C(=N)N3C(=NC2=O)SN=C3S(C)(=O)=O)c1C`: the inhibition is, setting by setting: (at 20 µM) 58.1% (inactive); under setting [1], 36.2%.
For the compound `N#C/C(=C\c1ccc(N2CCCCC2)o1)C(N)=O`, the inhibition (at 20 µM) was 91.9% (active).
On to `Cc1ccc(-c2csc3ncnc(SCC(=O)O)c23)cc1`, for which the inhibition (at 20 µM) is 0.9% (inactive).
On the same count and under the same terms, in the case of `COc1ccc(-c2csc(NC(=O)c3ccccc3S(C)(=O)=O)n2)cc1` it was 0.4% (inactive); in that of `CCCOc1cccc(C(=O)N(Cc2ccc(OC)c(OC)c2)C2CCS(=O)(=O)C2)c1` (stereo not given), 1% (inactive); in that of `CC(C)CNC(=S)N(CCN(C)C)Cc1cc2cc3c(cc2[nH]c1=O)OCO3`, -2.4% (inactive).
Same read-out and setting: in the case of `O=c1c2c3c(sc2n(CCN2CCOCC2)c(=O)n1Cc1ccco1)CCCCC3` it was -0.6% (inactive).
The same measure, in the same setting: in the case of `COc1ccc(C(=O)N2C(=S)NC(=O)/C2=C\c2ccc(C)cc2)cc1` it was 43.1% (inactive); in that of `O=C(COc1ccc(Br)cc1Cl)NC(=S)Nc1ccccn1`, -1.1% (inactive).
Take `CCCN1C(=O)/C(=C/c2ccc(N3CCCC3)c(C)c2)NC1=S`: the inhibition (at 20 µM) is 125% (inactive).
`CCOc1ccccc1N(CC(=O)NCCc1ccccc1)C(=O)CCC(=O)Nc1ccccn1`: under “at 20 µM”, the inhibition was 0% (inactive).
`CC(C)c1ccc(NC(=O)CCNS(=O)(=O)c2ccc3[nH]c(=O)oc3c2)cc1`: the inhibition (at 20 µM) is 2.1% (inactive).
Same read-out and setting: next, `O=c1cc(O)c2sc(Nc3ccc(F)c(Cl)c3)nc2[nH]1`: 51.4% (active); `CCOC(=O)/C(C#N)=C\c1ccc(N2CCN(C)CC2)cc1`: 4% (inactive).
